Beta apoptosis: blocks beta cell apoptosis | protection from apoptosis, % (no concentration beside the values) | INS-1E cytokine-induced death, ATP luminescence, 48 h; percent of positive-control rescue, neutral wells zero | 300,000 tested, 0.8% active | AID 435005;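 active = Every replicate reaches about 75%, or at least half do and their mean reaches it too, limit read from the data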;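 also: 0% = cytokine-treated negative control wells and 100% = positive control rescue; higher means more ATP so stronger rescue from cytokine killing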
697 NFkB inh: inhibitors of the PMA/ionomycin-induced NF-kB reporter in 697 B cells; inhibition, % at 4 µM; 330,000 tested, 0.33% active; 697 B-cell NF-kB luciferase reporter, 16 h; AID 435022; in the data active = inhibition above about 35%
Gli-Sufu block: antagonists of Gli-Sufu signaling. 340,000 tested, 0.74% active. Sufu-KO-LIGHT fibroblasts, Gli luciferase reporter luminescence. inhibition, % at 5 µM;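 active = inhibition above about 55%, limit read from the data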;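 also: 0% = DMSO-treated cells and 100% = wells with medium but no cells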
Jurkat NFkB inh: lowers PMA/ionomycin-induced NF-kB signal in Jurkat cells; inhibition, % at 4 µM; PMA/ionomycin-induced NF-kB luciferase reporter, luminescence; AID 435003; 330,000 tested, 0.53% active; in the data active = inhibition above about 50%
* hit, by the source's call; . = no result shown. Rows were chosen to be rich in hits. Some 1.8% of all compounds tested hit in one or more screens of this group.

SMILES	Beta apoptosis	697 NFkB inh	Gli-Sufu block	Jurkat NFkB inh
CC12CN3CC(C)(CN(C1)C3c1ccc(Br)cc1O)C2 (configuration not stated)	-2	-5	-5	5
O=C(CN1C(=O)NC2(CCCCC2)C1=O)N1CCN(S(=O)(=O)c2cccc(F)c2)CC1	-1	-19	-4	8
O=[N+]([O-])c1ccc2[nH]c3nc4ccccc4nc3c2c1	18	-11	57*	-15
CCOC(=O)c1ccc(NC(=O)c2nc(S(=O)(=O)Cc3ccccc3)ncc2Cl)cc1	78*	-45	8	4
Cc1ccc(C(=O)CSc2ncnc3ccccc23)o1	4	-23	-59	-40
COc1ccccc1/C=N/NC(=O)c1c(-c2ccccc2)noc1C	-13	5	4	5
Cc1ccc(NC(=O)NCC2CCN(Cc3cccc(Cl)c3)CC2)cc1Cl	120*	0	-2	9
COc1ccc(C(=O)NC(=S)NNC(=O)c2cnccn2)cc1OC	82*	11	6	7
C1CCC(C(CC2CCCCN2)C2CCCCC2)CC1 (configuration not stated)	90*	4	1	33
Cc1ccc(N(CC(=O)Nc2cc(C)cc(C)c2)S(=O)(=O)c2c(C)noc2C)cc1	102*	-30	68*	11
CCOC(=O)C[N+](C)(C)CCOC1CC2CCC1(C)C2(C)C (configuration not stated)	6	-15	45	9
CC(C)=NOCC(=O)Nn1c(COc2ccccc2)nc2ccccc2c1=O	4	2	-3	3
O=C1C=C(c2ccc(F)cc2OCc2ccccc2)C[C@@H](c2ccc3c(c2)OCO3)C1	10	4	-1	-8
COc1ccc(-n2nc(C(=O)NCC(=O)N(C)Cc3ccccc3)c3ccccc3c2=O)cc1OC	-3	1	25	17
Cc1ccc(S(=O)(=O)NC(C)C(c2cccs2)N2CCN(c3ccccc3)CC2)cc1 (configuration not stated)	-9	3	8	0
O=C(C[C@@H]1C/C=C/CC[C@H](Cc2ccc(F)cc2)C(=O)OC[C@@H](Cc2ccccc2)NC1=O)N[C@H](CO)Cc1ccccc1	124*	4	-11	-1
CN(C1=C(NC(=O)c2ccccc2)C(=O)c2ccccc2C1=O)C1CCS(=O)(=O)C1 (configuration not stated)	97*	-37	.	-12
CC(=O)NC(c1ccccc1)c1cc(Cl)c2cccnc2c1O (configuration not stated)	98*	-35	27	0
O=C(CNC(=O)c1ccccc1O)N/N=C/c1cc(Br)ccc1OC(=O)/C=C/c1ccco1	89*	0	-1	4
Oc1c(C(Nc2ccccn2)c2ccccn2)ccc2cccnc12 (configuration not stated)	87*	-16	50	24
CC(C)C(=O)Nc1ccc(C(=O)NCc2cccnc2)cc1	107*	12	-19	-9
C=CCn1cnc2c(c1=O)c1nc3ccccc3nc1n2/N=C/c1cc(OC)c(OC)c(OC)c1	102*	-27	4	40
O=C(c1cc(COc2ccc3ncccc3c2)on1)N1CCCCCC1	91*	-25	48	34
O=C(O)c1c[nH]c2ccc(F)cc2c1=O	-3	-10	-10	-12
O=C(COC(=O)c1cn(-c2ccccc2)nc1-c1ccccc1)c1cccc([N+](=O)[O-])c1	102*	12	-1	-9
SMILES	Beta apoptosis	697 NFkB inh	Gli-Sufu block	Jurkat NFkB inh
Cc1nn(S(=O)(=O)c2ccc(Cl)cc2)c(C)c1Sc1ccc([N+](=O)[O-])cc1	86*	.	14	.
O=C(NCCc1cn2ccccc2n1)c1cc(COc2ccc3ncccc3c2)on1	104*	-10	44	18
CN(C)S(=O)(=O)c1ccc(Cl)c(C(=O)Nc2ccccc2[N+](=O)[O-])c1	0	-6	-17	-5
CCOC(=O)c1c(CSC(=N)N)n(-c2ccc(Br)cc2)c2cc(Br)c(OC(C)=O)cc12	.	.	10	.
CN[C@H]1CCc2cc(OC)c(OC)c(OC)c2-c2ccc(N(C)CC(OC)OC)c(=O)cc21	10	-12	5	30
c1ccc(N2CCN(CC3CCCCC3)CC2)cc1	139*	5	2	0
O=C(COC(=O)CC1CC2CCC1C2)NCc1ccc(F)cc1 (configuration not stated)	-1	2	-2	-9
CC(C)c1ccc(/C=C(\c2nc3ccccc3[nH]2)S(=O)(=O)c2ccccc2)cc1	102*	-14	-22	9
CCN1/C(=C/c2ccc3cc(C)ccc3[n+]2CC)Sc2cc(C)ccc21	.	.	90*	.
COC(=O)c1ccc(NC(=O)c2nc(S(=O)(=O)Cc3cccc(C)c3)ncc2Cl)cc1	75*	-76	2	6
Cc1cccc(COCC(Cc2ccccc2)N2CCN(C(=O)c3ccc(C(F)(F)F)cc3)CCC2=O)c1 (configuration not stated)	-2	1	-8	-9
O=C(c1ccc2c3n(nc2c1)-c1ccc(Cl)cc1CO3)N1CCCCC1	5	-74	-47	-89
OC(COc1ccccc1)CN1CCN(Cc2ccc3c(c2)OCO3)CC1 (configuration not stated)	.	13	1	13
CC(C)c1ccc(COc2ccc(C(=O)N3CCOCC3)cc2)cc1	76*	-32	-3	-18
CCCCN1/C(=C/c2cccc[n+]2C)Sc2cc(NC(C)=O)ccc21	25	6	10	-9
CC(C)[C@H](NC(=O)c1cccc(S(=O)(=O)N2CCOCC2)c1)C(=O)Nc1nc2ccccc2s1	4	-35	-7	-36
CC1=NN(c2ccccc2)C(=O)/C1=C/C=C/c1ccccc1	.	-90	-15	20
CCOC(=O)c1ccccc1NC(=O)C(C)Oc1ccccc1 (configuration not stated)	-3	-24	0	7
COc1ccc(C(NC(C)=O)c2cc(Cl)c3cccnc3c2O)cc1 (configuration not stated)	95*	-26	14	11
C/C(=N\Nc1nc(C)cc(-c2ccccc2)n1)c1ccc(F)cc1	78*	-16	4	-4
Cc1cnc(NC(=O)CSc2ccc(Cl)cc2)s1	-8	9	3	-7
Cc1nc(-c2cccc(NC(=O)c3ccc(Br)o3)c2)cs1	-2	1	-13	-14
CN(C)CCCNc1cc(C(C)(C)C)nc2c(-c3ccccc3)cnn12	113*	-111	-24	4
Cc1ccc(NC2CCCN(C(=O)c3ccccc3N3CCOCC3)C2)cc1C (configuration not stated)	-1	-2	-17	-5
CCC[C@@H](CN1CCC[C@H]1CN1C(N)=NC[C@@H]1Cc1ccccc1)N1C[C@@H]([C@H](C)CC)N(CCCC2CCCC2)C1=N	101*	-10	61*	0
SMILES	Beta apoptosis	697 NFkB inh	Gli-Sufu block	Jurkat NFkB inh
CC(NC(=O)c1cccc(Cn2cc([N+](=O)[O-])cn2)c1)c1ccc(C(C)(C)C)cc1 (configuration not stated)	3	-1	0	2
S=C(Nc1ccc(Cl)cc1)Nc1cccc2cnccc12	91*	-4	8	27
COc1cc(C)c(C(=O)CC(=O)c2c(C)cc(OC)cc2C)c(C)c1	75*	2	3	28
CN(c1ccccc1)c1ncnc2c1ncn2C	.	.	5	.
CCCCn1c(/C=N/Nc2nc3ccccc3[nH]2)nc2ccccc21	76*	-59	3	-41
O=C(CN1C(=O)NC2(CCCCC2)C1=O)Nc1ccc(S(=O)(=O)N2CCOCC2)cc1	0	18	-9	3
